EWS-Fli inh = inhibitors of EWS/Fli oncoprotein transcriptional activity; inhibition, % at 12.6 µM; A673 NR0B1-luciferase reporter, viability-normalised; actives 0.67% (n = 350,000); AID 651661;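 active = mean inhibition of at least 50% after viability correction, with every replicate also passing that limit; inconclusive = mean reaches 50% but only one of two replicates passes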;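 note: firefly luciferase signal divided by Alamar Blue viability fluorescence both relative to DMSO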
INS-1E GSIS act = GLuc luminescence reporter in INS-1E cells, primary screen for activators of glucose-dependent secretion of insulin | INS-1E GLuc reporter insulin secretion, 2-3 h | activation, % at 16.6 µM | actives 0.61% (n = 370,000) | AID 743287;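 active = lowest replicate activation of at least 40%, so every replicate reaches that level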;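 note: 0% = median of neutral control wells and 100% = median of IBMX positive control wells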
F508del corr = CFTR F508del correction in bronchial cells. actives 0.36% (n = 350,000). activity (quench increase), % at 7.58 µM. CFBE cells, YFP halide quenching; stimulated with forskolin plus potentiator P3; % fluorescence drop versus neutral controls;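 active = mean added fluorescence quench of at least 8% versus neutral control, with both replicates also reaching 8%; inconclusive = only one of the mean or replicate conditions met; inactive = mean below 8% and not both replicates reaching 8%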;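 note: cells transiently co-express mutant CFTR-F508del with the halide-sensitive YFP; corrector assay measuring rescue of mutant channel to the surface after 24 h compound exposure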
Env fusion inh = HIV envelope-mediated fusion inhibition. HeLa-JRFL Env/CEM21 cell fusion, luciferase. inhibition, % at 12.3 µM. actives 1.1% (n = 360,000). AID 651610;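 active = mean replicate inhibition score of at least 50 and every replicate individually at or above 50; inconclusive = only one of the two criteria met; inactive = mean below 50 and not all replicates reaching 50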;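 note: 0% = plate neutral controls and 100% = maraviroc near 300 nM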
PGC1a acetyl inh = lowers PGC1a acetylation signal in U2OS cells | AlphaScreen anti-acetyl-lysine; with virally co-expressed GCN5 acetyltransferase | inhibition, % at 15.6 µM | actives 0.17% (n = 350,000);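 active = every replicate shows inhibition of at least 40%; inconclusive = mean inhibition at least 40% but some replicate below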;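 note: 0% = neutral control wells and 100% = positive control wells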
PAX8 reporter = PAX8 transcriptional activity inhibition; actives 1.2% (n = 360,000); inhibition, % at 12.6 µM; RMG-I TPO-luciferase reporter, SteadyGlo, 24 h;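 active = mean replicate inhibition at least 60% with every replicate also reaching 60%; inconclusive = only one of the two criteria is met; inactive = mean below 60% and not all replicates reaching 60%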;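 note: luciferase light reporting Pax8 driven TPO promoter activity; plate controls were median of neutral control wells for no effect and mitoxantrone controls for full effect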
An asterisk follows results filed as active; ? = inconclusive; . = no result shown; [ ] = another dose, or the depositor's remark. Only some compounds are listed: those with a hit (about 2.7% of all), similar ones and a draw of the others.

SMILES | EWS-Fli inh | INS-1E GSIS act | F508del corr | Env fusion inh | PGC1a acetyl inh | PAX8 reporter
O=C(OCc1cccc(Cl)c1)c1cc([N+](=O)[O-])ccc1N1CCOCC1 | -7 | -3 | 1 | -273 | . | 74*
CC(Oc1cc2oc(=O)c3c(c2cc1Cl)CCCC3)C(=O)NCc1cccnc1 (configuration not stated) | 1 | -2 | 1 | 2 | -1 | -4
C[C@H]1CCCCO[C@@H](CN(C)Cc2ccc3c(c2)OCO3)[C@@H](C)CN([C@@H](C)CO)C(=O)c2cc(NC(=O)Nc3ccccc3)ccc2O1 | 2 | -29 | -3 | 60*[16.7 µM] | -16 | -2
Cc1[nH]c2ccc(C(=O)N3CCN(c4ccccc4Cl)CC3)cc2c1C | . | -14 | 1 | 2 | -7 | 8
O=C(/C=C/c1cccc([N+](=O)[O-])c1)c1ccc([N+](=O)[O-])o1 | 81* | -16 | 0 | 56* | . | 27
COc1ccc(/C=N/Nc2nc(-c3ccc(Cl)cc3)cc(C(F)(F)F)n2)c(OC)c1 | . | 76* | . | 16 | . | -2
Cc1noc(C)c1NC(=O)Nc1ccc2c(c1)CC(=O)N([C@@H](C)CO)C[C@@H](C)[C@H](CN(C)S(=O)(=O)c1ccc(Cl)cc1)O2 | -6 | 10 | -1 | -16[16.7 µM] | 0 | -3
CC[N+](CC)(CC)CCOc1ccc(/C=C/c2ccccc2)cc1 | 7 | -1 | -1 | 22 | -12 | 96*
CCCC(=O)N(C1CC(C)C(C#N)(C#N)C1(C#N)C#N)N(C)C (configuration not stated) | 14 | 7 | -14 | -56 | -29 | 68*
CC(C)C#Cc1cnc2c(c1)C(=O)N([C@@H](C)CO)C[C@@H](C)[C@@H](CN(C)C(=O)c1ccc3c(c1)OCO3)O2 | 3 | -16 | -2 | . | 7 | 13
O=S(=O)(NCc1ccccc1)c1ccc(S(=O)(=O)N(Cc2cccs2)CC2CCCO2)cc1 (configuration not stated) | . | 12 | . | 61* | 8 | .
COc1ccc(S(=O)(=O)Nc2ccc3c(c2)C(=O)N([C@@H](C)CO)C[C@H](C)[C@@H](CN(C)C(=O)CCC(F)(F)F)OCCCC[C@H](C)O3)cc1 | 2 | -5 | 2 | 18[16.7 µM] | 20 | -13
O=C(C[C@@H]1CC[C@H](NC(=O)c2ccncc2)[C@H](CO)O1)Nc1ccccc1 | -5 | 8 | -1 | -14[16.7 µM] | 1 | 4
Cc1noc(C)c1S(=O)(=O)Nc1ccc2c(c1)C(=O)N([C@H](C)CO)C[C@H](C)[C@@H](CN(C)Cc1ccc(C(F)(F)F)cc1)O2 | 0 | -24 | -3 | 13[16.7 µM] | 8 | 8
COc1cc(/C(C)=N\NC(=O)CSc2nc3ccccc3n2C)ccc1O | -18 | 42* | 4 | 1 | 6 | -3
C[C@@H]1CN([C@@H](C)CO)S(=O)(=O)c2ccc(C#Cc3ccccc3F)cc2O[C@@H]1CN(C)C(=O)c1ccc2c(c1)OCO2 | 18 | -20 | 5 | 35[16.7 µM] | 3 | 78*
CCCCS(=O)(=O)/C=C\C1C2C=CC(C2)C1S(=O)(=O)CCCC (configuration not stated) | . | . | . | . | -34 | .
CCN1CCN(Cc2ccc(NC(=O)c3cc(NC(=O)c4ccno4)cc(OC)c3)cc2C(F)(F)F)CC1 | 27 | -4 | 0 | 28 | -11 | -10
CCOc1ccc(Nc2ncnc3ccc([N+](=O)[O-])cc23)cc1 | -4 | -1 | 2 | 38 | 50* | 10
COc1ccccc1C1CC(c2ccco2)=NN1c1ccccc1 (configuration not stated) | 6 | -10 | 1 | . | . | 80*
O=C(C[C@H]1C[C@@H]2c3cc(NC(=O)C4CCC4)ccc3O[C@@H]2[C@H](CO)O1)NCc1ccc2c(c1)OCO2 | 12 | -6 | -1 | -19[16.7 µM] | 18 | -11
COc1cc(-c2cc(NC=O)c3ncc(-c4ccccc4)n3c2)cc(OC)c1OC | 12 | -1 | -2 | 28 | . | 15
COc1cccc(C(=O)Nc2ccc3c(c2)C(=O)N(C)C[C@@H](OC)[C@H](C)CN(CCc2ccccc2)[C@@H](C)CO3)c1 | 15 | -49 | -2 | 21[16.7 µM] | -5 | 25
Cc1ccc(S(=O)(=O)N(C)C[C@H]2Oc3c(NC(=O)Nc4c(C)noc4C)cccc3C(=O)N([C@H](C)CO)C[C@@H]2C)cc1 | 6 | 11 | 1 | -29[16.7 µM] | -7 | -3
Cc1noc(C)c1S(=O)(=O)N(C)C[C@H]1OCCCC[C@@H](C)Oc2ccc(NC(=O)Nc3ccc(C(F)(F)F)cc3)cc2C(=O)N([C@H](C)CO)C[C@@H]1C | 2 | 11 | 2 | 12[16.7 µM] | -4 | .
SMILES | EWS-Fli inh | INS-1E GSIS act | F508del corr | Env fusion inh | PGC1a acetyl inh | PAX8 reporter
COc1cccc(NC(=O)Nc2ccc3c(c2)OC[C@H](C)NC[C@H](C)[C@@H](OC)CN(C)C3=O)c1 | 2 | -11 | -1 | . | 9 | 24
O=C(NCc1cc(C(F)(F)F)ccc1Cl)c1cccc2c1C(=O)c1ccc(N3CCC(N4CCCCC4)CC3)cc1S2(=O)=O | 48 | -5 | 1 | 16 | . | 94*
O=C(NC1CCCCC1)C(c1cccs1)N(Cc1cccs1)C(=O)c1ccco1 (configuration not stated) | . | . | . | 84* | -6 | .
COc1ccccc1NC(=O)N[C@@H]1CC[C@H](CCNS(=O)(=O)c2ccccc2)O[C@@H]1CO | 12 | 4 | -3 | -6[16.7 µM] | 0 | 4
COc1ccc(CC(=O)Oc2ccc(C)cc2Br)cc1OC | . | 42 | -2 | 61* | 1 | 9
CC(C)(C)OC(=O)N1CCc2onc(-c3ccc(Br)cc3)c2C1=O | -37 | -10 | -1 | 72* | -22 | -45
O=C(C1CCCC1)N1CC[C@@H]2[C@H](CO)Nc3ccc(C4=CCCCC4)cc3[C@@H]21 | 4 | 3 | 1 | 45[16.7 µM] | 10 | 90*
Cc1ccc(S(=O)(=O)N2CC3(O)CN(C(=O)OC(C)C)N(C(=O)OC(C)C)CC3(OC(=O)NCC3CCCCC3)C2)cc1 (configuration not stated) | 11 | -20 | -2 | 73* | 19 | 0
CS(=O)(=O)Nc1ccc2c(c1)[C@H]1C[C@@H](CC(=O)NCc3ccncc3)O[C@@H](CO)[C@H]1O2 | 3 | 10 | -6 | 19[16.7 µM] | 2 | -18
COc1cccc(S(=O)(=O)N[C@@H]2CC[C@@H](CCNC(=O)Nc3cc(F)ccc3F)O[C@@H]2CO)c1 | 5 | -13 | 1 | 13[16.7 µM] | 1 | -6
C[C@@H]1CCCCO[C@H](CN(C)Cc2ccc(Cl)c(Cl)c2)[C@@H](C)CN([C@H](C)CO)C(=O)c2cc(NS(=O)(=O)c3cccs3)ccc2O1 | -6 | -11 | 1 | -6[16.7 µM] | 22 | -22
CCN1CCN(CC(=O)N2N=C(c3cccs3)CC2c2ccc(OC)c(OC)c2)C(=O)C1=O (configuration not stated) | 7 | -6 | 2 | -6 | 9 | 8
CC(C)(C)C1CCc2c(sc(NC(=O)CSc3ncn[nH]3)c2C#N)C1 (configuration not stated) | . | . | . | -50 | . | 22
CCCNC(=O)N(C)C[C@H]1Oc2ncc(-c3ccncc3)cc2C(=O)N([C@@H](C)CO)C[C@H]1C | -17 | 24 | 2 | 5[16.7 µM] | 1 | .
C[C@H]1CN([C@@H](C)CO)C(=O)c2cc(NC(=O)C3CC3)ccc2O[C@@H]1CN(C)CC1CCCCC1 | -12 | 0 | -1 | -7[16.7 µM] | -9 | -5
C[C@H]1CN([C@@H](C)CO)C(=O)c2ccccc2-c2ccccc2CO[C@H]1CN(C)S(=O)(=O)c1ccc(C(F)(F)F)cc1 | 10 | -7 | -1 | 50[16.7 µM] | -4 | 102*
CC1CCCC=CC2CC(OC(=O)CN(C)C)CC2C(O)C=CC(=O)O1 (configuration not stated) | 63* | . | -22 | 62* | 67* | 115*

Screens as filed in PubChem.
